High-throughput results: PubChem BioAssay, National Center for Advancing Translational Sciences (NCATS)
An excerpt weighted towards active compounds, which were near 10% of everything screened.
ALOX12 inhib = inhibitors of human 12-lipoxygenase (ALOX12). purified 12-hLO, xylenol orange hydroperoxide absorbance. P18054. 150,000 compounds, 0.12% hits. Potency, µM (doses to about 57.1 µM), most hits filed as inhibitors; active = well fitted inhibition curve with a large enough effect; inconclusive = small, poorly fitted or top-dose-only effect; note: nearly all actives have a fitted effect of over 55% in size
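Purified human 12hLO (150 nM final) was preincubated with compounds for 15 min at room temperature in 25 mM Hepes pH 7.0, 0.01% Triton X-100, then reacted with 40 uM arachidonic acid for 30 min. Hydroperoxide was detected with ferrous iron/xylenol orange.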
PNC assembly inh = perinucleolar compartment assembly inhibition; PC3M PTB-GFP, PNC prevalence imaging, 16 h; hits give low values; activity change (PNC), negative = inhibition, % at 10 µM; 140,000 compounds, 3.1% hits;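 active = readout at or below -70, meaning at least 70% loss of cells showing the perinucleolar compartment, a nuclear body marking cancer cells; inconclusive = readout between -30 and a set limit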
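Compounds are pinned in duplicate onto adhered PC3M cells stably expressing GFP-tagged PTB and incubated 16 h at 37 C. Cells are then fixed, nuclei stained with Hoechst, and PNC-positive cells counted.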
HPGD inh = inhibitors of human 15-hydroxyprostaglandin dehydrogenase (HPGD). purified HPGD, NADH fluorescence kinetic, PGE2 substrate. AID 894. 150,000 compounds, 4.3% hits. Potency, µM, actives largely listed as inhibitors. P15428
Target sequence (P15428 whole entry, looked up): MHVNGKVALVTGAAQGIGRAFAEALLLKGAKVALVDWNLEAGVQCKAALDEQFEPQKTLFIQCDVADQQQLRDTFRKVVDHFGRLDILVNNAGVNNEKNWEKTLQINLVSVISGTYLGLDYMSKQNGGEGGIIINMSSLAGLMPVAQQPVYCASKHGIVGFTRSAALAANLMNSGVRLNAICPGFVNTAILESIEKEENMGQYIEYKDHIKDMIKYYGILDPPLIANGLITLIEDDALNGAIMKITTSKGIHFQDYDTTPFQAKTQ
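20 nM HPGD preincubated 15 min at room temperature with compound in 50 mM Tris-HCl pH 8, 0.01% Tween 20. Started with 1 mM NAD+ and 30 uM prostaglandin E2; NADH fluorescence (360/450 nm) read 5 times over 30-s intervals, last minus first.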
LMNA splice mod = changes lamin A minigene splicing in HeLa cells. Potency, µM (doses to about 46.1 µM), actives largely listed as inhibitors. HeLa LMNA splicing GFP/RFP minigene ratio, 48 h. 200,000 compounds, 0.01% hits; active = well fitted inhibition curve with a large enough effect in the signal ratio, with a control signal flat, not every such curve was filed as active; inconclusive = small, poorly fitted or top-dose-only effect, or effect the other way, or a change in a side signal; the % refers to the signal ratio
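S3 HeLa cells stably expressing lamin A-EGFP splicing minigene plus DsRed2, 600 cells/well, 48 h compound exposure at 37C. Laser-scanning cytometry; analysed as GFP (500-530 nm)/RFP (575-640 nm) total intensity ratio; 0.5% DMSO vehicle.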
ALDH1A1 block = inhibitors of human aldehyde dehydrogenase 1A1; Potency, µM (highest dose often 75.3 µM), hits mostly inhibitors; 220,000 compounds, 7.3% hits; Purified ALDH1A1, NADH fluorescence, propionaldehyde substrate; AID 1030
Large screens that a line does not name were inactive. Unless noted, calls come from the whole dose curve; as a rule, active = well fitted inhibition curve with a large enough effect (not every such curve was filed as active); inconclusive = small, poorly fitted or top-dose-only effect, or another doubt; inactive = no such curve, though single readings can be large or run the other way.

O=C(CCSc1ccccc1)Nc1ncccn1	none
Cc1ccccc1C(=O)O/N=C(\N)c1cccc([N+](=O)[O-])c1	HPGD inh 2.8µM, LMNA splice mod inconclusive, ALDH1A1 block inconclusive
O=[N+]([O-])c1c(C(Cl)Cl)nn(-c2ccccc2)c1N1CCOCC1	none (no result: ALOX12 inhib, PNC assembly inh, HPGD inh)
Cc1ccc(NC(=O)c2ccc(-c3nn(C)c(=O)c4ccccc34)cc2)c(C)c1	HPGD inh 13µM, ALDH1A1 block 8.9µM
O=C(c1ccco1)N1CCC2(CCCN(Cc3ccncc3)C2)CC1	ALDH1A1 block inconclusive (no result: PNC assembly inh, LMNA splice mod)
NNC(=O)c1sccc1OCc1ccc(Cl)cc1Cl	ALDH1A1 block 3.5µM (no result: ALOX12 inhib, PNC assembly inh, HPGD inh)
CCN(CC)C(=S)SCC(=O)c1ccc(Br)cc1	HPGD inh inconclusive, LMNA splice mod inconclusive, ALDH1A1 block 8.91µM
COC(=O)c1ccc(C(NC(=O)OCc2ccccc2)/C(=C/[C@@H](C)C(=O)NCc2ccncc2)c2cccnc2)cc1 (some centres undefined)	none (no result: PNC assembly inh, LMNA splice mod)
CC(=O)c1cc2c(cc1N/C(=N/S(=O)(=O)c1ccc(C)cc1)c1ccc(F)cc1)OCO2	none (no result: ALOX12 inhib, PNC assembly inh, HPGD inh, ALDH1A1 block)
Cc1cc(N)n(-c2ccc([N+](=O)[O-])cc2)n1	none (no result: ALOX12 inhib, PNC assembly inh, HPGD inh)
CC(=O)c1cc(F)c(N2CCN(C(=O)C(C)(C)C)CC2)cc1C	ALDH1A1 block 15.8µM
Cc1cc(C)cc(NC(=O)C2CCN(S(=O)(=O)c3cn(C)cn3)CC2)c1	none (no result: ALOX12 inhib, PNC assembly inh, HPGD inh, ALDH1A1 block)
Cc1nn(CC(=O)Nc2ccc3c(c2)nc(CN2CCCC2)n3C)c(=O)c2ccccc12	PNC assembly inh -100
CCn1c(SCC(=O)N/N=C/c2ccc(C)s2)nc2ccccc21	LMNA splice mod inconclusive, ALDH1A1 block inconclusive
CCN1/C(=C/c2ccc3cc(C)ccc3[n+]2CC)Sc2ccccc21	PNC assembly inh -93, LMNA splice mod inconclusive
O=C(CN1C(=O)C(=O)c2ccccc21)NC1CCCCC1	ALDH1A1 block 0.891µM
Cc1nn(C)c(C)c1CCNC(=O)Nc1cccc(Cl)c1C	none (no result: ALOX12 inhib, PNC assembly inh, HPGD inh, ALDH1A1 block)
CC(=O)O[C@H]1CC[C@@]2(C)C(=CC[C@@H]3[C@@H]4CC[C@H](c5cc(C(F)(F)F)n(C(C)=O)n5)[C@]4(C)CC[C@@H]32)C1	none (no result: PNC assembly inh, LMNA splice mod)
CCc1nnc(NS(=O)(=O)c2ccc(NC(=S)NC(=O)/C=C/c3ccccc3)cc2)s1	ALOX12 inhib inconclusive, HPGD inh inconclusive, LMNA splice mod inconclusive, ALDH1A1 block inconclusive
CC(C)(C)NC(=O)CN(C(=O)CN1C(=O)C(=O)c2ccccc21)C(C)(C)C	ALDH1A1 block 0.126µM (no result: ALOX12 inhib, PNC assembly inh, HPGD inh, LMNA splice mod)
CCn1c(CNC(=O)c2ccc(OC)c(OC)c2)nnc1SCC(=O)Nc1ccc(OC)cc1	none
O=C(NNc1c(Cl)cc(Cl)cc1Cl)C1CCC1	HPGD inh 32µM, LMNA splice mod inconclusive
O=C(O)c1cc(-c2ccc(/C=C3/SC(=S)N(Cc4ccccc4)C3=O)o2)ccc1Cl	ALDH1A1 block 0.089µM (no result: ALOX12 inhib, PNC assembly inh, HPGD inh, LMNA splice mod)
Cc1ccc2cc(CN(Cc3nnnn3Cc3ccco3)CC3CCCO3)c(=O)[nH]c2c1C (centres undefined)	PNC assembly inh inconclusive, ALDH1A1 block 1.8µM
Cc1ccc(/C=C2\CCC(C3CCCC3)C2=O)cc1 (centres undefined)	none
O=C(NC(=O)c1cnccc1C(F)(F)F)Nc1ccccc1	none (no result: ALOX12 inhib, PNC assembly inh, HPGD inh, LMNA splice mod)
COc1ccc(C(=O)Oc2ccc(F)cc2C(=O)/C=C/c2ccc(OC)c(OC)c2)cc1	none
Nc1ncnc2c1ncn2[C@H]1O[C@@H](C(=O)OCCO)[C@@H](O)[C@H]1O	none (no result: PNC assembly inh, LMNA splice mod)
CC(=O)c1cccc(Nc2nc(-c3cccc([N+](=O)[O-])c3)cs2)c1	PNC assembly inh -85, LMNA splice mod inconclusive, ALDH1A1 block inconclusive
Cc1ccc(/C=C/C(=O)Nc2nccs2)o1	HPGD inh 25.1µM, LMNA splice mod inconclusive, ALDH1A1 block inconclusive
COc1ccccc1N(C)S(=O)(=O)c1ccc(C(=O)OCC(=O)N(C)c2ccccc2)cc1	ALDH1A1 block 32µM (no result: ALOX12 inhib, PNC assembly inh, HPGD inh)
O=c1[nH]c(SCc2c(Cl)c(Cl)c(Cl)c(Cl)c2Cl)nc(=S)[nH]1	HPGD inh 3.98µM (no result: PNC assembly inh, LMNA splice mod)
Cc1nc2ccccc2c(=O)n1-c1ccc(NC(=O)c2ccccc2[N+](=O)[O-])cc1	none (no result: ALOX12 inhib, PNC assembly inh, HPGD inh, ALDH1A1 block)
CNC(=O)C1=C(C)n2c(nc3ccccc32)NC1c1ccc(OC)cc1 (centres undefined)	PNC assembly inh -113.8
Cc1oc(-c2cc3c(cc2Cl)OCO3)nc1CN1CCCC(C(=O)N2CCOCC2)C1 (centres undefined)	LMNA splice mod inconclusive, ALDH1A1 block 1µM (no result: ALOX12 inhib, PNC assembly inh, HPGD inh)
Cc1ccc(Cn2c(N3CCCCCC3)nc3c2c(=O)[nH]c(=O)n3C)cc1	LMNA splice mod inconclusive, ALDH1A1 block 1.58µM
Cn1c(CN2CCCC2)nc2cc(NC(=O)COc3ccccc3)ccc21	PNC assembly inh inconclusive
